Screen size: about 190,000 compounds; about 1,900 (1%) were called active.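 The calls were made as follows: active = percentage of spot-positive cells more than 3 SD above its plate mean, without a fluorescence outlier flag or 80% toxicity; inconclusive = no clear call, values can overlap the other calls; inactive = the rest.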 This excerpt belongs to a sample that is enriched for actives.

The test can be described thus: GFP-LC3 puncta formation changes – imaging, high-content, MEF GFP-LC3, primary screen (AID 463193).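 As to % cells with GFP-LC3 spots: spot-positive cell cutoff set from DMSO-treated cells.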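 As to toxicity: cell loss after 18 h compound exposure.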 As to conditions: autophagy, at 10 µM; % cells with GFP-LC3 spots: stronger effect = higher value; toxicity: measured here: cell loss, nuclei count.
In the case of `COC(=O)COc1ccc(C2NC(=O)NC(C)=C2C(=O)NCc2ccccc2)cc1OC` (stereo not drawn), the % cells with GFP-LC3 spots is 0.797% (inactive) and the toxicity was 20.4%.

On to `CCC(=O)c1ccc(OCC(O)CN2CCN(c3cccc(C(F)(F)F)c3)CC2)cc1` (stereo not drawn), for which the % cells with GFP-LC3 spots was 13.1% (active) and the toxicity stood at 8.02%.

Consider `Cc1ccc(CC(=O)Nc2cccc(C#N)c2)cc1`, for which the % cells with GFP-LC3 spots was 1.19% (inactive) and the toxicity was -8.28%.

As for `CCC(C)(C)NC(=O)/C=C/c1cc(OC)c(OC)c(S(=O)(=O)N2CCc3ccccc32)c1`, the % cells with GFP-LC3 spots was 11.3% (inactive) and the toxicity was 20%.

In the case of `COc1ccc(OC)c(C(=O)c2ccc(C(=O)N3CCN(Cc4csc(C)n4)CC3)cc2)c1`, the % cells with GFP-LC3 spots was 1.64% (inactive) and the toxicity was 6.76%.

Consider `O=C1/C(=C\c2ccsc2)NC(=S)N1c1ccccc1`, for which the % cells with GFP-LC3 spots was 0.432% (inactive) and the toxicity is 4.12%.

For `CCc1nnc(NS(=O)(=O)c2ccc(NC(=S)NC(=O)c3cccs3)cc2)s1`, the % cells with GFP-LC3 spots is 5.87% (inactive) and the toxicity is -9.89%.

With `C=CCNc1nc(Nc2ccc(Cl)cc2)nc(OC)n1`, the % cells with GFP-LC3 spots was 0.706% (inactive) and the toxicity was 0.881%.

`CC(C)[C@H](NC(=O)c1ccc(F)cc1)C(=O)OCC(=O)NC(=O)c1cccn1C`: the % cells with GFP-LC3 spots was 10.6% (inactive) and the toxicity is -0.516%.

As to `Cc1c(/C=N\NC(=O)c2cc3ccccc3o2)c2ccccc2n1C`, the % cells with GFP-LC3 spots was 7.46% (active) and the toxicity turned out to be 40.9%.

Consider `C/C(=N\NC(=O)c1cc2c(s1)CCC(C)C2)c1cccnc1` (stereo not drawn), for which the % cells with GFP-LC3 spots is 17.7% (inactive) and the toxicity stood at -0.909%.

With `COC(=O)c1ccc(C(=O)Nc2cc(Cl)ccc2Cl)cc1NC(=O)c1ccccc1C`, the % cells with GFP-LC3 spots is 29.3% (active) and the toxicity was -19.2%.

Take `O=C(O)CCN(Cc1ccccc1)S(=O)(=O)c1c(Cl)cccc1Cl`: the % cells with GFP-LC3 spots is 1% (inactive) and the toxicity is 7.07%.

On to `CCO[C@@H]1OC(C(N)=O)=C[C@H](c2ccc(Br)cc2)[C@H]1CCCO`, for which the % cells with GFP-LC3 spots was 18.2% (inactive) and the toxicity was 10.9%.

Take `CCOc1ccc(/C=N/NC(N)=S)cc1`: the % cells with GFP-LC3 spots was 19.6% (active) and the toxicity is 21.8%.

On to `O=C(Cc1cccc2ccccc12)Nc1ccc2oc(-c3ccccc3)nc2c1`, for which the % cells with GFP-LC3 spots was 7.49% (inactive) and the toxicity stood at 12.1%.

Take `N#C/C(=C\c1ccccc1C(F)(F)F)C(=O)Nc1ccccc1F`: the % cells with GFP-LC3 spots was 17.6% (inactive) and the toxicity amounted to -10.6%.

Turning to `Cc1nonc1NC(=O)CSc1nc2ccccc2cc1C#N`, the % cells with GFP-LC3 spots was 0.583% (inactive) and the toxicity stood at -8.81%.

Consider `S=C(NCc1cccnc1)Nc1ccc(Cl)cc1Cl`, for which the % cells with GFP-LC3 spots was 1.61% (inactive) and the toxicity is 10%.

For `Cc1c(Cl)cccc1NC(=O)CSc1ccc(-c2cccnc2)nn1`, the % cells with GFP-LC3 spots is 0.277% (inactive) and the toxicity is -2.28%.

Take `CC(C)(C)NC(=O)CN(C(=O)c1csnn1)c1ccccc1-c1ccccc1`: the % cells with GFP-LC3 spots is 8.79% (active) and the toxicity worked out at 5.01%.

For `COc1ccc(C(=O)NC(=S)Nc2ccc(N3CCCC3)cc2)cc1OC`, the % cells with GFP-LC3 spots was 2.21% (inactive) and the toxicity was 8.63%.

Take `O=C(c1ccc(F)cc1)n1cc(C(=S)N2CCOCC2)c2ccccc21`: the % cells with GFP-LC3 spots is 8.35% (inactive) and the toxicity was -13.5%.

As to `CCOc1cc(NC(=O)c2cnccn2)c(OCC)cc1NC(=O)c1ccc(C)cc1`, the % cells with GFP-LC3 spots is 16.1% (active) and the toxicity was -0.236%.

For the compound `Nc1nonc1-c1nc2ccccc2n1CCC(=O)O`, the % cells with GFP-LC3 spots was 6.83% (inactive) and the toxicity was 0.889%.

Consider `Cc1ccc(N=Cc2c(O)cc(C)oc2=O)c(C)c1`, for which the % cells with GFP-LC3 spots is 9.61% (inactive) and the toxicity was found to be 4.32%.

Turning to `CC1CC2=C(CC1/C=N/NC(N)=S)C(C)(C)CCC2` (stereo not drawn), the % cells with GFP-LC3 spots was 39.4% (active) and the toxicity amounted to 20%.

With `Cc1ccc(Nc2nnc(SCc3ccccc3)s2)cc1`, the % cells with GFP-LC3 spots was 12.4% (inactive) and the toxicity was -2.65%.

On to `Cc1cc(C)c2[nH]c(=O)c(C(c3nnnn3Cc3ccc4c(c3)OCO4)N3CCCC3)cc2c1` (stereo not drawn), for which the % cells with GFP-LC3 spots was 21.2% (inactive) and the toxicity is 8.95%.

As for `CCc1ccc(Oc2coc3cc(OC(=O)c4cc5ccccc5oc4=O)ccc3c2=O)cc1`, the % cells with GFP-LC3 spots is 1.87% (inactive) and the toxicity is -5.27%.

Regarding `CCOC(=O)N1CC=C2C(C#N)=C(N)C(C#N)(C#N)[C@H](c3cccs3)[C@H]2C1`, the % cells with GFP-LC3 spots is 11.3% (inactive) and the toxicity was -6.29%.

In the case of `COC(=O)c1ccccc1NC(=O)c1cncc(Br)c1`, the % cells with GFP-LC3 spots was 6.11% (inactive) and the toxicity was -8.54%.

Regarding `CN(C)S(=O)(=O)c1ccc2oc(SCC(=O)Nc3ccccc3F)nc2c1`, the % cells with GFP-LC3 spots was 0.884% (inactive) and the toxicity turned out to be -4.66%.

For the compound `COc1ccc(CCNC(=O)CCn2c(=O)oc3ccccc32)cc1OC`, the % cells with GFP-LC3 spots was 4.11% (inactive) and the toxicity stood at -1.63%.

In the case of `COc1cccc2sc(NNC(=O)c3nc4ccccc4s3)nc12`, the % cells with GFP-LC3 spots was 8.59% (inactive) and the toxicity is 0.117%.

With `Cc1c(Br)c([N+](=O)[O-])nn1CC(=O)N1CCN(Cc2ccccc2)CC1`, the % cells with GFP-LC3 spots was 3.58% (inactive) and the toxicity was found to be 7.29%.

For the compound `COc1ccc(C(=O)Nc2ccc(NC(=O)C(C)C)nc2)cc1`, the % cells with GFP-LC3 spots was 4.13% (inactive) and the toxicity came to -1.69%.

As to `Cc1ccc(NC(=O)c2oc(=O)c3ccccc3c2-c2ccccc2)c(C)c1`, the % cells with GFP-LC3 spots is 6.34% (inactive) and the toxicity amounted to -1.17%.

As to `Cc1cn(C)c(=O)n(C)c1=O`, the % cells with GFP-LC3 spots is 8.58% (inactive) and the toxicity came to 10.3%.

Consider `CC(Oc1ccccc1F)C(=O)NN` (stereo not drawn), for which the % cells with GFP-LC3 spots is 38% (active) and the toxicity was determined as 3.88%.

On to `COC(=O)N/N=C/c1ccc(/C=N/NC(=O)OC)cc1`, for which the % cells with GFP-LC3 spots was 0.31% (inactive) and the toxicity was -3.93%.

Take `CCNC(=O)COC(=O)/C=C/c1c(C)nn(Cc2cccc(OC)c2)c1Cl`: the % cells with GFP-LC3 spots was 10.7% (inactive) and the toxicity was 15.5%.

For the compound `O=C(/C=C/c1ccc(Cl)cc1)Nc1ccc(Br)cn1`, the % cells with GFP-LC3 spots is 20.4% (inactive) and the toxicity is 30.5%.

Take `CCCCN1C(=O)/C(=C/C=C2/C=Cc3ccccc3N2CC)SC1=S`: the % cells with GFP-LC3 spots was 36.6% (active) and the toxicity was 17.1%.

`CCOc1ccc2c(c1)cc(CN(C(=O)CC)C1CCCCC1)c1nnnn12`: the % cells with GFP-LC3 spots was 5.66% (inactive) and the toxicity was 13.7%.

With `Cc1occc1C(=O)N1CCCc2ccccc21`, the % cells with GFP-LC3 spots was 12.6% (inactive) and the toxicity stood at -3.33%.

Take `CC(=O)c1ccc(N=C2SCCCN2C(=O)C2CCCCC2)cc1`: the % cells with GFP-LC3 spots is 1.47% (inactive) and the toxicity is -1.61%.

`CCCCc1ccc(NC(=S)N2CCCC(CO)C2)cc1` (stereo not drawn): the % cells with GFP-LC3 spots is 11.5% (inactive) and the toxicity turned out to be 11.5%.

For `CC1CCc2sc(C(=O)N/N=C/C3CCCCC3)cc2C1` (stereo not drawn), the % cells with GFP-LC3 spots is 20.3% (active) and the toxicity is -2.28%.

As for `CCOC(=O)c1c(NC(=O)C(C)Sc2c[nH]c3ccccc23)sc2c1CCC2` (stereo not drawn), the % cells with GFP-LC3 spots is 5.48% (inactive) and the toxicity is 2.6%.

In the case of `COc1ccc(OC)c(S(=O)(=O)NCCC(C)C)c1`, the % cells with GFP-LC3 spots is 7.62% (inactive) and the toxicity was 7.42%.

Consider `CCCCS(=O)c1snnc1C` (stereo not drawn), for which the % cells with GFP-LC3 spots was 3.68% (inactive) and the toxicity amounted to 1.95%.

For `CC1(C)C2CCC1(C)C(OC(=O)c1ccc(O)cc1)C2` (stereo not drawn), the % cells with GFP-LC3 spots is 19.1% (inactive) and the toxicity is 2.39%.

Regarding `CN1CCN(CC(=O)Nc2sc3c(c2C#N)CCC(C(C)(C)C)C3)CC1` (stereo not drawn), the % cells with GFP-LC3 spots was 41.9% (active) and the toxicity is 29.1%.

Turning to `CCC1CCc2c(sc(NC(C)=O)c2C#N)C1` (stereo not drawn), the % cells with GFP-LC3 spots was 6.62% (inactive) and the toxicity was -8.42%.

As for `COCCNc1nc2nonc2nc1N(C)Cc1ccc(C)cc1`, the % cells with GFP-LC3 spots is 1.24% (inactive) and the toxicity turned out to be -31.9%.

In the case of `CC(=O)c1cc(NC(=O)c2ccccc2)c(=O)oc1/C=C/N(C)C`, the % cells with GFP-LC3 spots is 2.32% (inactive) and the toxicity was 8.72%.

In the case of `Cc1cc2c(C)nc(N/N=C/c3ccccc3)nc2o1`, the % cells with GFP-LC3 spots was 16.3% (inactive) and the toxicity stood at 2.3%.

As to `Clc1cc(-c2ccc(/C=N/n3cnnc3)o2)ccc1Br`, the % cells with GFP-LC3 spots is 8.69% (inactive) and the toxicity came out at 20.9%.

`Cc1ccc(NC(=O)OCCNC(=O)c2ccncc2)cc1`: the % cells with GFP-LC3 spots is 5.3% (inactive) and the toxicity was 0.481%.

In the case of `CSc1nc2ccccc2c(=O)n1Cc1ccc(F)cc1`, the % cells with GFP-LC3 spots is 35.2% (active) and the toxicity came to 0.835%.

Consider `Cc1ccc(C(=O)/C=C/Nc2ccc(S(=O)(=O)Nc3onc(C)c3C)cc2)cc1`, for which the % cells with GFP-LC3 spots is 2.91% (inactive) and the toxicity is 14.6%.

Take `CC/C(=N/Nc1ccccc1)c1cnnc(SC)n1`: the % cells with GFP-LC3 spots is 1.72% (inactive) and the toxicity is -12.6%.

`O=C(NCCOc1ccccc1F)Nc1ccc(Br)cc1`: the % cells with GFP-LC3 spots was 8.91% (inactive) and the toxicity was 10.2%.

Values taken from PubChem BioAssay AID463193 (University of Pittsburgh Molecular Library Screening Center, 2010).
